# Experimental data as given in article PMC7862700, “An all-to-all approach to the identification of sequence-specific readers for epigenetic DNA modifications on cytosine”.
# Assays:
# Assay in all cases: DAPPL (digital affinity profiling via proximity ligation, sequencing); 10 mM Tris-HCl pH 7.5, 50 mM NaCl, 1 mM DTT, 4% glycerol, room temperature, 30 min; GST-TFs on glutathione beads, 16-mer random dsDNA library, 0.1% formaldehyde crosslink after washing; high values mean tight binding
# FLI1 = target: T1, FLI1 (Homo sapiens, UniProt Q01543 1-452); conditions: protein: recombinant; tags: N-terminal GST; dsDNA, one strand shown
# T1 sequence: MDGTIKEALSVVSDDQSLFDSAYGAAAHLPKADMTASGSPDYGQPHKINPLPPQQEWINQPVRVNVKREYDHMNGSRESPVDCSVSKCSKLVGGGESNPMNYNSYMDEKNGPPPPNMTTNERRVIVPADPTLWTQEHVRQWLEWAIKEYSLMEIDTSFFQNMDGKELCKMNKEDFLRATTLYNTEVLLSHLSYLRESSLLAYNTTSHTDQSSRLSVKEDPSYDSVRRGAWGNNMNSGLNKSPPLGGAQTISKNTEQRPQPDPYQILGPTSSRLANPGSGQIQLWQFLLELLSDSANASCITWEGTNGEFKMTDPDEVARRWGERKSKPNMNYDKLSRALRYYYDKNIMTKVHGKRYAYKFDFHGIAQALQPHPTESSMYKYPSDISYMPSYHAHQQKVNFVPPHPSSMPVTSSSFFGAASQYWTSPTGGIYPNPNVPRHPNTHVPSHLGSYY
# Method in brief: (§1)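 A tag-only sample was pooled with DNA-barcoded human transcription factors that had been expressed in yeast as GST fusions and captured on glutathione beads. The pools were incubated for 30 min at room temperature with 200 nmole of a random double-stranded 16-mer DNA library in Tris/NaCl/DTT/glycerol buffer, then washed, crosslinked with 0.1% formaldehyde, proximity-ligated (BsaI/T4 ligase, 1 h, 37 °C), PCR-amplified and sequenced on an Illumina NextSeq500. Binding signal is each hexamer's read frequency for a factor divided by its frequency for the tag-only sample.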
# ELK1 = target: T2, ELK1 (Homo sapiens, UniProt P19419 1-428); conditions: protein: recombinant; tags: N-terminal GST; dsDNA, one strand shown
# T2 sequence: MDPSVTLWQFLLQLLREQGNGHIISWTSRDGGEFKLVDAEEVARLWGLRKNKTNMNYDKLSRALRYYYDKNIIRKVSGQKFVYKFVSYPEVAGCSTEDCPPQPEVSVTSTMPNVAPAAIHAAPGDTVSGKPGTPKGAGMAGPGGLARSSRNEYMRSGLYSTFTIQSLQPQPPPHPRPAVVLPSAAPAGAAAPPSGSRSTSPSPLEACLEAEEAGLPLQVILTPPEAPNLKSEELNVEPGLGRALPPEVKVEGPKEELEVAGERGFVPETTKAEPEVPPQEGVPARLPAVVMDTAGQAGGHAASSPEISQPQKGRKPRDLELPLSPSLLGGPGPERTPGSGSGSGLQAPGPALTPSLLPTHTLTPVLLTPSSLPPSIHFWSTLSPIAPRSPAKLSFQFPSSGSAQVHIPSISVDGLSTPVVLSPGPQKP
# Method in brief: as §1
# GABPA = target: T3, GABPA (Homo sapiens, UniProt Q06546 1-454); conditions: protein: recombinant; tags: N-terminal GST; dsDNA, one strand shown
# T3 sequence: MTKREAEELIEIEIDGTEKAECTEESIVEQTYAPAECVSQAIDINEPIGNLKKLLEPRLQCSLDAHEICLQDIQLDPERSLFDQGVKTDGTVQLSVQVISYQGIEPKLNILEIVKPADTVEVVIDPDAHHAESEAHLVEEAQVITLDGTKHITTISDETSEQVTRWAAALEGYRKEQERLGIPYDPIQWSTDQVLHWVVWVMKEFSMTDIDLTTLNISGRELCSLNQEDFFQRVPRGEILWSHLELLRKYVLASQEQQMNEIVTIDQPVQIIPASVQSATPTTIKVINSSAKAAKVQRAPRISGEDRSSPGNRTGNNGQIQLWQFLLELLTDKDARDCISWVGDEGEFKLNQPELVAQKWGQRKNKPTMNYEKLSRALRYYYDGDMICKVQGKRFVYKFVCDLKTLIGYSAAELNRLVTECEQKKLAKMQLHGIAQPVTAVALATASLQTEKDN
# Method in brief: as §1
# ERG = target: T4, ERG (Homo sapiens, UniProt P11308 1-479); conditions: protein: recombinant; tags: N-terminal GST; dsDNA, one strand shown
# T4 sequence: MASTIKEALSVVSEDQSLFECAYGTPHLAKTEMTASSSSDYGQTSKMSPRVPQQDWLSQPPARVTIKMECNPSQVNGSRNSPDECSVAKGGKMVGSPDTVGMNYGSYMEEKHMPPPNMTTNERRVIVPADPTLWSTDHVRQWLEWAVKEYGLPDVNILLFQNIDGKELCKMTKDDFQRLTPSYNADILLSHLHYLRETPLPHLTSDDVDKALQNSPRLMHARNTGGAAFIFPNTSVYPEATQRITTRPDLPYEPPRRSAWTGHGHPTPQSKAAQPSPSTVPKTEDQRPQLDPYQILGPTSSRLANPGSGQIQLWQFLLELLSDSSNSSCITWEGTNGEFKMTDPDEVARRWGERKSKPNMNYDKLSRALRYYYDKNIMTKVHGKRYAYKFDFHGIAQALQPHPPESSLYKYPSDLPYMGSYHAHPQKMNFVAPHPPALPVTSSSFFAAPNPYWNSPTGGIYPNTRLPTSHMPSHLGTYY
# Method in brief: as §1
# ELF1 = ELF1 (Homo sapiens, UniProt P32519 1-619); conditions: protein: recombinant; tags: N-terminal GST; dsDNA, one strand shown
# Method in brief: as §1
# EHF = target: T5, EHF (Homo sapiens, UniProt Q9NZC4 1-300); conditions: protein: recombinant; tags: N-terminal GST; dsDNA, one strand shown
# T5 sequence: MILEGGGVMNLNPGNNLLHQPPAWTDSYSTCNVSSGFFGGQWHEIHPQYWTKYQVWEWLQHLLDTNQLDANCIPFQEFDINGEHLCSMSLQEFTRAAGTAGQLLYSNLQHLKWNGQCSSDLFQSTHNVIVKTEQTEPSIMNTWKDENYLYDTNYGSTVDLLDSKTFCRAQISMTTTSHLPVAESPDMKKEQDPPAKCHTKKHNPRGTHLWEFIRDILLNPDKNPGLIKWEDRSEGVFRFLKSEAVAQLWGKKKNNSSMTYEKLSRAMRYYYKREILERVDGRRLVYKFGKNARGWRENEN
# Method in brief: as §1
# SPI1 = SPI1 (Homo sapiens, UniProt P17947 1-270); conditions: protein: recombinant; tags: N-terminal GST; dsDNA, one strand shown
# Method in brief: as §1
# SPIB = SPIB (Homo sapiens, UniProt Q01892 1-262); conditions: protein: recombinant; tags: N-terminal GST; dsDNA, one strand shown
# Method in brief: as §1
# ELK3 = target: T6, ELK3 (Homo sapiens, UniProt P41970 1-407); conditions: protein: recombinant; tags: N-terminal GST; dsDNA, one strand shown
# T6 sequence: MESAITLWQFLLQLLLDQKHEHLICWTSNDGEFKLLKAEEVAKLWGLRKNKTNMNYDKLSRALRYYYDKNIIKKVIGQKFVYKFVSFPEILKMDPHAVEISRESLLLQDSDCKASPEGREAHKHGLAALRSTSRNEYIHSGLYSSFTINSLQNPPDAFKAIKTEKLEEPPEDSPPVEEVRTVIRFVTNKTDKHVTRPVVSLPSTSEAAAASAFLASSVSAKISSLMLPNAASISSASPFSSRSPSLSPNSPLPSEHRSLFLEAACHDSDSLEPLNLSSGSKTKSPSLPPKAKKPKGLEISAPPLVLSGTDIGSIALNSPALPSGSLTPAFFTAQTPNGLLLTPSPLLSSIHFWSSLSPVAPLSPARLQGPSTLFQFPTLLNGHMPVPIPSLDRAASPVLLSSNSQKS
# Method in brief: as §1
# FEV = target: T7, FEV (Homo sapiens, UniProt Q99581 1-238); conditions: protein: recombinant; tags: N-terminal GST; dsDNA, one strand shown
# T7 sequence: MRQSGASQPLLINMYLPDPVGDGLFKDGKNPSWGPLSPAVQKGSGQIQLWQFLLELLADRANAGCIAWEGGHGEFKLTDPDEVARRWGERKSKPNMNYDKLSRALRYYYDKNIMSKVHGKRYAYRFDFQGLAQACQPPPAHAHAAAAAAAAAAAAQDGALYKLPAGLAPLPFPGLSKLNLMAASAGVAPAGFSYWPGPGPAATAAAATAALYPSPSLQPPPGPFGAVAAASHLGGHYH
# Method in brief: as §1
# ETV5 = ETV5 (Homo sapiens, UniProt P41161 1-510); conditions: protein: recombinant; tags: N-terminal GST; dsDNA, one strand shown
# Method in brief: as §1
# HSF1 = HSF1 (Homo sapiens, UniProt Q00613 1-529); conditions: protein: recombinant; tags: N-terminal GST; chain copies: 3; dsDNA, one strand shown
# Method in brief: as §1
# ELF4 = ELF4 (Homo sapiens, UniProt Q99607 1-663); conditions: protein: recombinant; tags: N-terminal GST; dsDNA, one strand shown
# Method in brief: as §1
# ELK4 = target: T8, ELK4 (Homo sapiens, UniProt P28324-2 1-405); conditions: protein: recombinant; tags: N-terminal GST; dsDNA, one strand shown
# T8 sequence: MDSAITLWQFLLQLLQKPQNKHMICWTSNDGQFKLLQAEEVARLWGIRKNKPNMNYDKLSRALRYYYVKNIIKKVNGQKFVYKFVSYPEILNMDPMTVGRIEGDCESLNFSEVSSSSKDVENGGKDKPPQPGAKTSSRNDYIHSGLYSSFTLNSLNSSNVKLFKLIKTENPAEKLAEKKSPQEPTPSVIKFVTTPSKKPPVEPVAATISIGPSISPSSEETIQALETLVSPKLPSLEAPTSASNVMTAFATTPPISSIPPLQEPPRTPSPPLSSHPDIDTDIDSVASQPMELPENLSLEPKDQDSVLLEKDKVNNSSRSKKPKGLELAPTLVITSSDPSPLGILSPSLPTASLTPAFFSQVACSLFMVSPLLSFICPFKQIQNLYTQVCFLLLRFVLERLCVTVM
# Method in brief: as §1
# ETV2 = target: T9, ETV2 (Homo sapiens, UniProt O00321 1-342); conditions: protein: recombinant; tags: N-terminal GST; dsDNA, one strand shown
# T9 sequence: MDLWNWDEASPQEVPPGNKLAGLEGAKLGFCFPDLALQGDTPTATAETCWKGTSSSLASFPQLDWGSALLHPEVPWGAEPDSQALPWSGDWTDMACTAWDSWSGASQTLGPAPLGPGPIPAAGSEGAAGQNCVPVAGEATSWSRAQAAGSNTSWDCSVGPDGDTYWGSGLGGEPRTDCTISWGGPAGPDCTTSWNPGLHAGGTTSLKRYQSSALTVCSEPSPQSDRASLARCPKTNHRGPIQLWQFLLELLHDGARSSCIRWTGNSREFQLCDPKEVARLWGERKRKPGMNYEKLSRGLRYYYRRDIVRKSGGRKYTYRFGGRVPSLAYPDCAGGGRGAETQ
# Method in brief: as §1
# ELF3 = target: T10, ELF3 (Homo sapiens, UniProt P78545 1-371); conditions: protein: recombinant; tags: N-terminal GST; dsDNA, one strand shown
# T10 sequence: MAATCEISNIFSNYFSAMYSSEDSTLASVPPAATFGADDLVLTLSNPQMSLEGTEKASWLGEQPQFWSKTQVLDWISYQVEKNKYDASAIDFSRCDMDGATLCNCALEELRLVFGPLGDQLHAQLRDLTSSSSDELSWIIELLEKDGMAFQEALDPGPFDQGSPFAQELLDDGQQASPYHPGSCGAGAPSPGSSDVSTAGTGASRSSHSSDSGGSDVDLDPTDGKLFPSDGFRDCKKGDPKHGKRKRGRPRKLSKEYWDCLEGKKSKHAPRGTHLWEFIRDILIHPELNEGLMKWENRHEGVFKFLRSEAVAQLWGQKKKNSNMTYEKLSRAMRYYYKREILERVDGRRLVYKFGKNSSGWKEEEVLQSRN
# Method in brief: as §1
# CRX = CRX (Homo sapiens, UniProt O43186 1-299); conditions: protein: recombinant; tags: N-terminal GST; dsDNA, one strand shown
# Method in brief: as §1
# ETV1 = ETV1 (Homo sapiens, UniProt P50549 1-477); conditions: protein: recombinant; tags: N-terminal GST; dsDNA, one strand shown
# Method in brief: as §1
# HSF1, sequence (Q00613 whole entry): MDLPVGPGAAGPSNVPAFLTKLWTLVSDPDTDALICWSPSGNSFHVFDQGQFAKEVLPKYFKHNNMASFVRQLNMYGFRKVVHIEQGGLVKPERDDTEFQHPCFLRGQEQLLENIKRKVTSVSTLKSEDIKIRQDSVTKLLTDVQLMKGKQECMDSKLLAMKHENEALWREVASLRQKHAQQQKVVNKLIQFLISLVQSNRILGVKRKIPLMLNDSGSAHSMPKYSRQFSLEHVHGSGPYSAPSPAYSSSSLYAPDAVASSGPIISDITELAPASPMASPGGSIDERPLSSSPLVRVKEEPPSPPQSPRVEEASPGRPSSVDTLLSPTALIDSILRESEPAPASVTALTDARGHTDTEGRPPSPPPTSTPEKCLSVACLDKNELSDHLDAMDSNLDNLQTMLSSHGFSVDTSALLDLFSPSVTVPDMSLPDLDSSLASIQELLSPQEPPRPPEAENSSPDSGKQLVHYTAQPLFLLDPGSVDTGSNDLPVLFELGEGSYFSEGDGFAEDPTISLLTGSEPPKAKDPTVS
# CRX, sequence (O43186 whole entry): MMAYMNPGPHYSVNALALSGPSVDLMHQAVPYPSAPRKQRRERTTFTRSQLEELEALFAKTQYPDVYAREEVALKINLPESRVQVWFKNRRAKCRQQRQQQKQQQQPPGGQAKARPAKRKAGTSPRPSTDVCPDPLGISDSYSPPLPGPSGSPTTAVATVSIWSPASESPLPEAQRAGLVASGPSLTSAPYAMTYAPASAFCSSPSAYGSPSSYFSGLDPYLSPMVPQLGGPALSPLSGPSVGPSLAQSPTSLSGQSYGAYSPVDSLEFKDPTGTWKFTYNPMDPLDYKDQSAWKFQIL
# ELF4, sequence (Q99607 whole entry): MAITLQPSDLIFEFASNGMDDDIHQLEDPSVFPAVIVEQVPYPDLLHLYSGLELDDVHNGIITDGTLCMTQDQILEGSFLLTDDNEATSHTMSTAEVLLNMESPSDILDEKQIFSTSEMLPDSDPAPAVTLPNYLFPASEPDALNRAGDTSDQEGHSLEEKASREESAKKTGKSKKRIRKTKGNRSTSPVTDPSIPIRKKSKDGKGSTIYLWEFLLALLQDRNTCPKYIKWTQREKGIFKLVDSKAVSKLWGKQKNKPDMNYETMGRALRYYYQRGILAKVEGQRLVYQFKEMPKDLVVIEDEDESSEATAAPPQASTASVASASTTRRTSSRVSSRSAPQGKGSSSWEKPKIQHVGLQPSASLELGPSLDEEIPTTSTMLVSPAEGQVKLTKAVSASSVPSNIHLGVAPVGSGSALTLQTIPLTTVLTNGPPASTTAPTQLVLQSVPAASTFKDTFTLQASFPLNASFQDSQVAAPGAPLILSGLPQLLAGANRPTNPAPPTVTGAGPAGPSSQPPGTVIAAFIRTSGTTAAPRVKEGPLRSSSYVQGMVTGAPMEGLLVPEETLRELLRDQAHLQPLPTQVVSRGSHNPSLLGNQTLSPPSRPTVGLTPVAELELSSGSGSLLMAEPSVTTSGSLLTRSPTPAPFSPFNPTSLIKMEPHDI
# ETV1, sequence (P50549 whole entry): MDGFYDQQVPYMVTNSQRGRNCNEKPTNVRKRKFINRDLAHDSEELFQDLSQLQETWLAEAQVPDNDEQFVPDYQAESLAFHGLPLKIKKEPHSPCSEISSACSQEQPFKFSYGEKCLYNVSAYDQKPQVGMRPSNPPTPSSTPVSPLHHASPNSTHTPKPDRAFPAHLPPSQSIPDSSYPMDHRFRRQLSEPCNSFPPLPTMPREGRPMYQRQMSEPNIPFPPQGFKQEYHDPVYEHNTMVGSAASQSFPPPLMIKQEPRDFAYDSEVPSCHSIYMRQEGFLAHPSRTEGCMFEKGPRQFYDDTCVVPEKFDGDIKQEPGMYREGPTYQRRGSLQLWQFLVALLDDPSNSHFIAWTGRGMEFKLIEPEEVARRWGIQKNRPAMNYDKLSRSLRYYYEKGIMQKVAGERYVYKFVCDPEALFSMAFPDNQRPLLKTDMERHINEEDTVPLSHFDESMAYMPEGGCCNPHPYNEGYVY
# ELF1, sequence (P32519 whole entry): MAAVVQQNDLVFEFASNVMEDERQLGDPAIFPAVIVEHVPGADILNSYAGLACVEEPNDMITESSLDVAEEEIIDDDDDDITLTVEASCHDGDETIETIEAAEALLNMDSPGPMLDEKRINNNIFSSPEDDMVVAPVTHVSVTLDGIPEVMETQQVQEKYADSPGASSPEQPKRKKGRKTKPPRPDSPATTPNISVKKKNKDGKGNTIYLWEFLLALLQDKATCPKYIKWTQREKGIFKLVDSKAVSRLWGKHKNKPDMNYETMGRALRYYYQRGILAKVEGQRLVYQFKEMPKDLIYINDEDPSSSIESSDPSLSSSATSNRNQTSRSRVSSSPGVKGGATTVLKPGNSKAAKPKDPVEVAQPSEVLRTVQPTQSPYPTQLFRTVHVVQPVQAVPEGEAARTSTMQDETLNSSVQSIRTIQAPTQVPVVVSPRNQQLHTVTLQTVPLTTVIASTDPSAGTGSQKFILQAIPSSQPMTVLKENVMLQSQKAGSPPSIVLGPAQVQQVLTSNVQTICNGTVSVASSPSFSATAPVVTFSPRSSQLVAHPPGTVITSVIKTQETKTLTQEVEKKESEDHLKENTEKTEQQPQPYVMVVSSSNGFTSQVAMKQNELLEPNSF
# ETV5, sequence (P41161 whole entry): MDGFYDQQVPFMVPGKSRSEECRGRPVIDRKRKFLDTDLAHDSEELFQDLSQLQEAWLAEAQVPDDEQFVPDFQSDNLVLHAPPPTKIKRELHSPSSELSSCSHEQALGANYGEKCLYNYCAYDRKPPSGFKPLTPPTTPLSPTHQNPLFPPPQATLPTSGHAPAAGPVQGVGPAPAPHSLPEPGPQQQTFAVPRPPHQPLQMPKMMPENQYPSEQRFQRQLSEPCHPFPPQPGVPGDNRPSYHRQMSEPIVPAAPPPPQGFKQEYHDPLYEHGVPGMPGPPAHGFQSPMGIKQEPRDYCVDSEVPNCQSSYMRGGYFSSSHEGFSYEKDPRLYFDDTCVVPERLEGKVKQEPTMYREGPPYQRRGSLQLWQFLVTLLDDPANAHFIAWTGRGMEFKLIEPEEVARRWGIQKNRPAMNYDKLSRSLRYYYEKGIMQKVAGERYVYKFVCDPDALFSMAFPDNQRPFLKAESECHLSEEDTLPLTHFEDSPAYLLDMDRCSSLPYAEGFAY
# SPIB, sequence (Q01892 whole entry): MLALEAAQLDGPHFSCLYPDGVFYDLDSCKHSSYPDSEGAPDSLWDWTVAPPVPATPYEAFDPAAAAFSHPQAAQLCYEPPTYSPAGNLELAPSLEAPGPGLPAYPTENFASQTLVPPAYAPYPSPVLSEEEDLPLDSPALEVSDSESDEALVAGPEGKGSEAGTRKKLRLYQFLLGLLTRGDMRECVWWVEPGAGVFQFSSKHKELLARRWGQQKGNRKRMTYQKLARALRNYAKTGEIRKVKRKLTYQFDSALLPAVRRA
sequence,measurement,setting,value
CTTTAG,binding signal,FLI1,"1.27 fold enrichment (6-mer frequency, TF over GST control)"
same,binding signal,ELK1,"1.31 fold enrichment (6-mer frequency, TF over GST control)"
same,binding signal,GABPA,"1.21 fold enrichment (6-mer frequency, TF over GST control)"
same,binding signal,ERG,"1.12 fold enrichment (6-mer frequency, TF over GST control)"
same,binding signal,ELF1,"1.19 fold enrichment (6-mer frequency, TF over GST control)"
same,binding signal,EHF,"1.08 fold enrichment (6-mer frequency, TF over GST control)"
same,binding signal,SPI1,"1.28 fold enrichment (6-mer frequency, TF over GST control)"
same,binding signal,SPIB,"1.11 fold enrichment (6-mer frequency, TF over GST control)"
same,binding signal,ELK3,"1.11 fold enrichment (6-mer frequency, TF over GST control)"
same,binding signal,FEV,"1.18 fold enrichment (6-mer frequency, TF over GST control)"
same,binding signal,ETV5,"1.1 fold enrichment (6-mer frequency, TF over GST control)"
same,binding signal,HSF1,"1.37 fold enrichment (6-mer frequency, TF over GST control)"
same,binding signal,ELF4,"1.26 fold enrichment (6-mer frequency, TF over GST control)"
same,binding signal,ELK4,"1.15 fold enrichment (6-mer frequency, TF over GST control)"
same,binding signal,ETV2,"1.23 fold enrichment (6-mer frequency, TF over GST control)"
same,binding signal,ELF3,"1.34 fold enrichment (6-mer frequency, TF over GST control)"
same,binding signal,CRX,"1.51 fold enrichment (6-mer frequency, TF over GST control)"
same,binding signal,ETV1,"1.24 fold enrichment (6-mer frequency, TF over GST control)"
